In the library only some 19% were active in any assay of this set; here they are far more common.
HT1080-NT tox = kills 2HG-producing HT-1080-NT fibrosarcoma cells. Potency, µM (highest dose often 46.1 µM), for inactives: top-dose activity, negative = less viability, usual class: cytotoxic. HT-1080-NT fibrosarcoma viability, CellTiter-Glo ATP luminescence, 48 h. 360,000 compounds, 1.6% hits;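 further: NT is the 2HG producing partner of a matched IDH1 knockdown line; 0% = DMSO-treated cells and -100% = media-only wells without cells; nearly all actives have a fitted effect of over 55% in size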
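HT-1080-NT; 750 cells/well; 5% FBS RPMI; 48 h compound, 37 degrees C; CellTiter-Glo luminescence; curve fitting and curve-class assignment.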
KB-3-1 cytotox = kills parental KB-3-1 adenocarcinoma cells; KB-3-1 viability, CellTiter-Glo ATP luminescence, 72 h; Potency, µM (doses to about 46.1 µM), hits mostly cytotoxic; 400,000 compounds, 1.4% hits; further: nearly all actives have a fitted effect of over 60% in size
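72 h, 37 °C compound treatment of KB-3-1 parental cells; CellTiter-Glo added, 10 min, luminescence read. Data corrected against DMSO-only plates and normalized before curve fitting.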
TDP1 cell noCPT = qHTS for Inhibitors of human tyrosyl-DNA phosphodiesterase 1 (TDP1): qHTS in cells in absence of CPT; DT40 Tdp1-/- hTDP1 cells, no CPT, ATP luminescence, 48 h; Potency, µM (top dose mostly 46.2 µM), without a hit: at the top dose activity change, negative = growth inhibition, hits mostly inhibitors; 420,000 compounds, 15% hits; further: nearly all actives have a fitted effect of over 55% in size
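Growth of hTDP1-complemented DT40 Tdp1-knockout cells is measured by ATP luminescence after at least 48 hr compound exposure at 37 °C, with DMSO substituting for the 20 nM CPT used in the parallel screen.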
HT1080 IDH1KD tx = kills HT-1080 cells with IDH1 knockdown; HT-1080 IDH1 knockdown viability, ATP luminescence, 48 h; 360,000 compounds, 2% hits; Potency, µM (titrated, usually from 46.1 µM), for the others: at the highest dose activity, negative = toxicity, hits mostly cytotoxic;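 further: 0% = DMSO wells and -100% = cell-free medium wells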
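Using the IDH1-knockdown HT-1080 line run in the same batch and compound series as the NT line, viability after 48 h at 37 °C was determined by CellTiter-Glo luminescence and expressed as % activity.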
KB-V1 cytotox = kills drug-selected multidrug resistant KB-V1 cells; KB-V1 MDR cells viability, CellTiter-Glo, 72 h; Potency, µM (highest dose often 46.1 µM), most hits filed as cytotoxic; 400,000 compounds, 3.4% hits; further: nearly all actives have a fitted effect of over 60% in size
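Readout: CellTiter-Glo luminescence, 10 min after addition. Cells: KB-V1 MDR subline, 72 h at 37 degrees C with compound. Analysis: corrected, normalized data fitted to concentration-effect curves.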
DT40 TDP1 CPT = growth inhibition of DT40 Tdp1-/-;hTDP1 cells with camptothecin (screen for TDP1 inhibitors). chicken DT40 Tdp1-/-;hTDP1 cells + 20 nM CPT, ATP luminescence, 48 h. Potency, µM (titrated, usually from 46.2 µM), for the others: at the top dose activity change, negative = growth inhibition, most hits filed as inhibitors. 420,000 compounds, 12% hits. AID 686979; further: nearly all actives have a fitted effect of over 55% in size
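Chicken DT40 Tdp1-/- cells stably complemented with human TDP1 were seeded at 400 cells/well in medium containing 20 nM camptothecin, exposed to pin-transferred compounds, and grown at 37 °C for at least 48 hr. Viability was read as ATP luminescence.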
* = called active by the depositor. The call rests on the fitted dose curve; in most records, active means well fitted curve in the direction sought with a large enough effect; inconclusive means small, poorly fitted or top-dose-only effect, or another doubt; inactive means no such curve, though single readings can be large; an effect the other way counts as inactive or inconclusive. Unless noted, on the % scale 0 is the no-effect control and ±100 the full control effect; potency means the concentration at half of the fitted maximal effect.

How did Cc1ccc(S(=O)(=O)C(CNC(=O)COc2ccc(Cl)cc2)c2ccco2)cc1 (stereo not given) do in these assays?
KB-3-1 cytotox: inactive; TDP1 cell noCPT: inconclusive; KB-V1 cytotox: inactive; DT40 TDP1 CPT: 23µM*

Results for CCOc1cc2c(cc1OCC)C(c1ccccc1)N(c1ccccc1)C(=O)C2 (stereo not given) ?
HT1080-NT tox: inconclusive; KB-3-1 cytotox: inactive; TDP1 cell noCPT: 16µM*; HT1080 IDH1KD tx: inconclusive; KB-V1 cytotox: inactive; DT40 TDP1 CPT: 16µM*

How did CCc1ccc(-c2nc(CN3CCC(C(=O)NCc4ccccc4OC)CC3)c(C)o2)cc1 do in these assays?
HT1080-NT tox: -22%; KB-3-1 cytotox: inconclusive; TDP1 cell noCPT: inconclusive; HT1080 IDH1KD tx: -24%; KB-V1 cytotox: inconclusive; DT40 TDP1 CPT: 18µM*

Results for COc1ccccc1CC(=O)Nc1ccc2nc(N3CCC(C)CC3)cc(C)c2c1 ?
KB-3-1 cytotox: inactive; TDP1 cell noCPT: inconclusive; KB-V1 cytotox: inactive; DT40 TDP1 CPT: -21%

What do the screens show for `CCN(Cc1ccccc1)S(=O)(=O)c1ccc(C(=O)N(CCCN(C)C)c2nc3cc(C)cc(C)c3s2)cc1`?
HT1080-NT tox: 16µM*; KB-3-1 cytotox: inconclusive; TDP1 cell noCPT: 12µM*; HT1080 IDH1KD tx: 23µM*; KB-V1 cytotox: inconclusive; DT40 TDP1 CPT: 23µM*

How did Cc1c(O)ccc(C(=O)CN2CCN(c3ccccc3F)CC2)c1O do in these assays?
HT1080-NT tox: -9%; KB-3-1 cytotox: inactive; TDP1 cell noCPT: 23µM*; HT1080 IDH1KD tx: -8%; KB-V1 cytotox: inactive; DT40 TDP1 CPT: inconclusive

How did CC(C)Oc1cccc(C(=O)C2CCCN(Cc3cnn(C(C)C)c3)C2)c1 (stereo not given) do in these assays?
HT1080-NT tox: -20%; KB-3-1 cytotox: inactive; TDP1 cell noCPT: inconclusive; HT1080 IDH1KD tx: inconclusive; KB-V1 cytotox: inactive; DT40 TDP1 CPT: inconclusive

Results for Cc1ccc2[nH]c(=O)c(CN(Cc3ccccc3)Cc3nnnn3C3CCCC3)cc2c1 ?
HT1080-NT tox: 5%; KB-3-1 cytotox: inactive; TDP1 cell noCPT: inconclusive; HT1080 IDH1KD tx: -4%; KB-V1 cytotox: 23µM*; DT40 TDP1 CPT: 21µM*

What do the screens show for `CC(C)CCn1c(-c2nonc2N)nc2ccccc21`?
HT1080-NT tox: inconclusive; KB-3-1 cytotox: inactive; TDP1 cell noCPT: inconclusive; HT1080 IDH1KD tx: inconclusive; KB-V1 cytotox: inactive; DT40 TDP1 CPT: 13µM*

Results for CCCSc1nnc2[nH]c(=O)cc(C)n12 ?
TDP1 cell noCPT: -2%; DT40 TDP1 CPT: 6%

Results for CC1(C)CC(=O)CC(=O)/C1=N\Nc1c(Cl)cc(Cl)cc1Cl ?
HT1080-NT tox: 10%; KB-3-1 cytotox: inactive; TDP1 cell noCPT: 18µM*; HT1080 IDH1KD tx: 5%; KB-V1 cytotox: inactive; DT40 TDP1 CPT: inconclusive

What do the screens show for `O=C(COC(=O)CCC(=O)c1cccs1)NC(=O)c1ccc(OC(F)F)cc1`?
HT1080-NT tox: 11%; KB-3-1 cytotox: inactive; TDP1 cell noCPT: 3%; HT1080 IDH1KD tx: 6%; KB-V1 cytotox: inactive; DT40 TDP1 CPT: 0%

What do the screens show for `COc1ccc(C(=O)c2cn(CC(=O)Nc3ccc4c(c3)OCCO4)c3ccc(OC)cc3c2=O)cc1`?
KB-3-1 cytotox: inactive; TDP1 cell noCPT: inconclusive; KB-V1 cytotox: inactive; DT40 TDP1 CPT: 21µM*

How did COC(=O)CC1C(=O)NCCN1C(=O)CSc1nc2ccc([N+](=O)[O-])cc2s1 (stereo not given) do in these assays?
HT1080-NT tox: -15%; KB-3-1 cytotox: inactive; TDP1 cell noCPT: -7%; HT1080 IDH1KD tx: 0%; KB-V1 cytotox: inactive; DT40 TDP1 CPT: 6%

How did CCCn1c(Cc2ccccc2)nnc1SC(C)C(=O)NC1CC1 (stereo not given) do in these assays?
HT1080-NT tox: 4%; KB-3-1 cytotox: inactive; TDP1 cell noCPT: 0%; HT1080 IDH1KD tx: 0%; KB-V1 cytotox: inactive; DT40 TDP1 CPT: 5%

What do the screens show for `Cc1ccc(C(=O)NCC(c2ccco2)N2CCCCC2)s1` (stereo not given)?
HT1080-NT tox: -4%; KB-3-1 cytotox: inactive; TDP1 cell noCPT: inconclusive; HT1080 IDH1KD tx: -3%; KB-V1 cytotox: inactive; DT40 TDP1 CPT: inconclusive

Results for Cc1cc(N2C(=O)C(O)=C(C(=O)c3ccc(C)o3)C2c2cccs2)no1 (stereo not given) ?
HT1080-NT tox: -21%; KB-3-1 cytotox: inconclusive; TDP1 cell noCPT: inconclusive; HT1080 IDH1KD tx: -26%; KB-V1 cytotox: 5.2µM*; DT40 TDP1 CPT: inconclusive

How did CC(C)(C)Nc1nc(-c2ccc3c(c2)CCN3C(=O)C2CC2)cs1 do in these assays?
HT1080-NT tox: -6%; KB-3-1 cytotox: inactive; TDP1 cell noCPT: inconclusive; HT1080 IDH1KD tx: -3%; KB-V1 cytotox: inconclusive; DT40 TDP1 CPT: inconclusive

Results for COc1ccc(Oc2nc3c(c(=O)n(Cc4ccccc4Cl)c(=O)n3C)n2C)cc1 ?
KB-3-1 cytotox: inconclusive; TDP1 cell noCPT: 6.5µM*; KB-V1 cytotox: inconclusive; DT40 TDP1 CPT: inconclusive

What do the screens show for `c1ccc(-c2nc(N3CCN(c4ccccc4)CC3)nc(-n3ccnc3)n2)cc1`?
HT1080-NT tox: 11µM*; KB-3-1 cytotox: inconclusive; TDP1 cell noCPT: 16µM*; HT1080 IDH1KD tx: inconclusive; KB-V1 cytotox: 23µM*; DT40 TDP1 CPT: inconclusive

Results for Nc1ccn(Cc2ccccc2)n1 ?
HT1080-NT tox: 1%; KB-3-1 cytotox: inactive; TDP1 cell noCPT: 3%; HT1080 IDH1KD tx: -1%; KB-V1 cytotox: inconclusive; DT40 TDP1 CPT: 4%

How did Cc1cc(C)cc(-n2c(SC(C)C(=O)NCc3ccc4c(c3)OCO4)nc3ccccc3c2=O)c1 (stereo not given) do in these assays?
HT1080-NT tox: 2%; KB-3-1 cytotox: inconclusive; TDP1 cell noCPT: 15µM*; HT1080 IDH1KD tx: 3%; KB-V1 cytotox: inactive; DT40 TDP1 CPT: 13µM*

How did C=CCn1c(=O)c2ccccc2n2c(Sc3nnnn3-c3ccccc3)nnc12 do in these assays?
HT1080-NT tox: -17%; KB-3-1 cytotox: inactive; TDP1 cell noCPT: inconclusive; HT1080 IDH1KD tx: -1%; KB-V1 cytotox: inactive; DT40 TDP1 CPT: inconclusive

How did CCCNc1nc2c(c(=O)n(C)c(=O)n2C)n1Cc1ccc(F)cc1 do in these assays?
HT1080-NT tox: -5%; KB-3-1 cytotox: inconclusive; TDP1 cell noCPT: 9.2µM*; HT1080 IDH1KD tx: -17%; KB-V1 cytotox: inactive; DT40 TDP1 CPT: 6.5µM*

Results for COc1ccc(S(=O)(=O)N[C@@H](CSCc2ccccc2)C(=O)O)cc1 ?
HT1080-NT tox: 16%; KB-3-1 cytotox: inactive; TDP1 cell noCPT: 11%; HT1080 IDH1KD tx: 12%; KB-V1 cytotox: inconclusive; DT40 TDP1 CPT: 5%

Assay outcomes: PubChem, National Center for Advancing Translational Sciences (NCATS)
